Sampled rows, rich in hits. Any-hit rate of the full collection: about 19%.
DT40 TDP1 no CPT – qHTS for Inhibitors of human tyrosyl-DNA phosphodiesterase 1 (TDP1): qHTS in cells in absence of CPT; DT40 Tdp1-/- hTDP1 cells, no CPT, ATP luminescence, 48 h; Potency, µM (series often up to 46.2 µM), for inactives: at the highest dose activity change, negative = growth inhibition, actives largely listed as inhibitors; 420,000 tested, 15% active; note: nearly all actives have a fitted effect of over 55% in size
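No-CPT arm: Tdp1-/-;hTDP1 DT40 cells (400/well) plus compounds, incubated ≥48 hr at 37 °C. Readout CellTiter-Glo luminescence.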
TDP1 cell CPT – qHTS for Inhibitors of human tyrosyl-DNA phosphodiesterase 1 (TDP1): qHTS in cells in presence of CPT | 420,000 tested, 12% active | chicken DT40 Tdp1-/-;hTDP1 cells + 20 nM CPT, ATP luminescence, 48 h | Potency, µM (doses to about 46.2 µM), inactives show at the top dose activity change, negative = growth inhibition, actives largely listed as inhibitors; note: nearly all actives have a fitted effect of over 55% in size
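Chicken DT40 Tdp1-/- cells complemented with human TDP1, 400 cells/well, exposed to compounds plus 20 nM camptothecin for at least 48 h at 37 C; viability read as ATP content by CellTiter-Glo luminescence.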
KB-V1 cytotox – qHTS assay for MDR1-selective chemotherapeutics: Primary screen using the drug-selected MDR subline cells KB-V1 | KB-V1 MDR cells viability, CellTiter-Glo, 72 h | Potency, µM (top dose mostly 46.1 µM), hits mostly cytotoxic | 400,000 tested, 3.4% active; note: nearly all actives have a fitted effect of over 60% in size
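Luminescent ATP read-out (CellTiter-Glo, 10 min) measures survival of drug-selected KB-V1 MDR cells after 72 h, 37 degrees C compound exposure. Medium: phenol-red-free DMEM, 10% FBS. Values from fitted concentration-response curves.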
HT1080 IDH1KD tx – qHTS for induction of synthetic lethality in tumor cells producing 2HG: qHTS for the HT-1080-IDH1KD cell line; HT-1080 IDH1 knockdown viability, ATP luminescence, 48 h; Potency, µM (titrated, usually from 46.1 µM), for the others: at the highest dose activity, negative = toxicity, hits mostly cytotoxic; 360,000 tested, 2% active; AID 686971, 2013;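 note: 0% = DMSO wells and -100% = cell-free medium wells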
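Viability of IDH1-knockdown HT-1080 fibrosarcoma cells was assessed by CellTiter-Glo after 48 h at 37 °C with titrated compound; concentration-effect curves were classified by fit quality and response size.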
KB-3-1 cytotox – qHTS assay for MDR1-selective chemotherapeutics: Primary screen using the parental adenocarcinoma cell KB-3-1; KB-3-1 viability, CellTiter-Glo ATP luminescence, 72 h; Potency, µM (doses to about 46.1 µM), hits mostly cytotoxic; 400,000 tested, 1.4% active; note: nearly all actives have a fitted effect of over 60% in size
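Multi-concentration cytotoxicity screen in KB-3-1 cells grown in DMEM lacking phenol red with 10% FBS. After 72 h at 37 °C with compound, ATP-dependent luminescence was recorded.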
HT1080NT lethal – qHTS for induction of synthetic lethality in tumor cells producing 2HG: qHTS for the HT-1080-NT fibrosarcoma cell line; HT-1080-NT fibrosarcoma viability, CellTiter-Glo ATP luminescence, 48 h; 360,000 tested, 1.6% active; Potency, µM (highest dose often 46.1 µM), for inactives: top-dose activity, negative = less viability, usual class: cytotoxic;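 note: NT is the 2HG producing partner of a matched IDH1 knockdown line; 0% = DMSO-treated cells and -100% = media-only wells without cells; nearly all actives have a fitted effect of over 55% in size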
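Read-out is CellTiter-Glo luminescence after 10 minutes at room temperature, following 48 hours' compound treatment of HT-1080-NT cells (750 cells/well, RPMI, 5% FBS, 37 degrees C).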
The depositor's hits bear a star; i = inactive; ? = inconclusive; . = no result shown. Calls come from the whole dose curve; as a rule, active = well fitted curve in the direction sought with a large enough effect; inconclusive = small, poorly fitted or top-dose-only effect, or another doubt; inactive = no such curve, though single readings can be large; an effect the other way counts as inactive or inconclusive. Unless noted, % is set by controls: 0 for no effect and ±100 for the full control effect; potency is the fitted concentration of half-maximal effect.

SMILES	DT40 TDP1 no CPT	TDP1 cell CPT	KB-V1 cytotox	HT1080 IDH1KD tx	KB-3-1 cytotox	HT1080NT lethal
CCOC(=O)c1cnc2c(C(F)(F)F)cccc2c1Nc1cccc(C(=O)OC)c1	15µM*	?	i	.	i	.
Oc1cccc(/C=N/NC(=S)Nc2cccnc2)c1O	4.6µM*	2.3µM*	i	?	10µM*	?
Cc1cccc(NC(=O)C23CCC(C)(C2Br)C3(C)C)c1 (stereo not given)	?	-14%	i	-22%	i	-14%
Cc1cccc(N(C(=O)CCC(=O)Nc2cc(C)on2)C(C(=O)NC2CCCC2)c2ccc(C)o2)c1 (stereo not given)	-18%	?	i	-8%	i	-6%
Cc1ccc(-n2nc3c(c2NC(=O)/C=C\c2ccc4c(c2)OCO4)CSC3)c(C)c1	-15%	-20%	i	-1%	i	3%
COCCN1CCC(CNCc2cn(-c3cc(C)ccc3C)nc2-c2ccccc2)C1 (stereo not given)	6.5µM*	?	i	?	i	26µM*
CCOc1ccc(NS(=O)(=O)c2ccc(C(=O)N3CCN(c4ncccn4)CC3)cc2)cc1	8.2µM*	9.2µM*	?	?	?	-21%
CC(C)(C)N(Cc1ccccc1)C(=O)COC(=O)C1CCN(c2ccc(C(F)(F)F)cn2)CC1	15µM*	?	?	-9%	?	?
Cc1ccc(NC(=O)/C=C/c2ccc(S(=O)(=O)N3CCOCC3)cc2)cc1S(=O)(=O)N(C)C	15µM*	?	i	26µM*	?	?
O=C(Cc1cccc2ccccc12)Nc1ccccc1	?	23µM*	i	-1%	i	-5%
Cc1ccc(S(=O)(=O)N2CCCN(S(=O)(=O)c3ccc4ccccc4c3)CC2)cc1	?	8.2µM*	8.2µM*	5%	i	3%
COc1ccc(/C=C/C(=O)c2c(C)nc3ccccn23)cc1	-9%	-12%	?	16%	i	16%
CCOCCCNC(=O)c1ccc(NC(=O)N2CCCCc3ccccc32)cc1	?	?	i	.	i	.
CC(C)(C)c1csc(NC(=O)c2ccncc2)n1	21µM*	?	?	-3%	?	-15%
CCOc1ccc(CCNC(=O)C2CCC(CNS(=O)(=O)c3ccc(Cl)cc3)CC2)cc1OCC (stereo not given)	?	?	i	.	i	.
C/C(=C\C(=O)OCCCCCCCCC(=O)O)C[C@@H]1OC[C@H](C[C@@H]2O[C@H]2[C@@H](C)[C@H](C)O)[C@@H](O)[C@H]1O	1.5µM*	1µM*	i	-1%	i	?
COC(=O)CN1C(=O)CSc2ccc(S(=O)(=O)N3CCOCC3)cc21	-5%	24%	.	.	.	.
COc1cccc(C(=O)NCc2ccc(N3CCN(C(=O)OC(C)(C)C)CC3)cc2)c1	?	?	i	-4%	i	0%
CC1CCC(CN2C(Nc3ccccc3)=NC[C@@H]2Cc2ccccc2)CC1 (stereo not given in full)	7.3µM*	?	i	-25%	i	?
COc1ccc(NC(=O)c2oc3ccccc3c2NC(=O)C2CC2)cc1	?	?	10µM*	-24%	i	6%
CCN1/C(=C/c2ccc3cc(C)ccc3[n+]2C)Sc2ccc3sccc3c21	0.58µM*	0.41µM*	i	?	i	16µM*

Screening results (PubChem BioAssay)
